Records with an inconclusive call do not appear. Activity calls are given as the source filed them. The call rests on the fitted dose curve; in most records, active means well fitted activation curve with a large enough effect in the repeat runs; inconclusive means weak or mixed curves; inactive means flat fitted curve, though single readings scatter.
Assay: A CellTox Green Cytotoxicity Assay to monitor cytotoxicity in HEK293 cells - 24 hour (AID 1224875); further: nearly all actives have a fitted effect of over 45% in size
Conditions: CellTox Green fluorescence; series mostly up to 76.8 µM; activity change: at the top concentration
Excerpt: National Center for Advancing Translational Sciences [NCATS]
NIH Chemical Genomics Center [NCGC]
U.S. Environmental Protection Agency [EPA]
National Institutes of Environmental Health Sciences [NIEHS]
National Toxicology Program [NTP]
Cell-based models are critical for drug discovery. Determining the natural cytotoxic effects resulting from test compounds is an essential research activity. A CellTox Green Cytotoxicity Assay to monitor cytotoxicity in real time of continues cell culture during 40 hours of the compound treatment was used to screen Tox21 10K library compounds in Hek293 cells. CellTox Green Cytotoxicity Assay is a nonlytic, homogeneous, biofluorescent method to measure cytotoxicity in cell culture after experimental manipulation. The assay system uses a proprietary asymmetric cyanine dye that is excluded from viable cells but preferentially stains the dead cell's DNA. […] Viable cells produce no appreciable increases in fluorescence. Therefore, the fluorescence signal produced by the binding interaction with dead cell DNA is proportional to cytotoxicity.
The mixture of Hek293 cell suspension and reagents were dispensed at 600cells/6 ul/well in 1536-well tissue culture treated black solid bottom plates using a Multidrop dispenser. After the assay plates were incubated at a 37 C/5% CO2 incubator for 5 hours, 23 nL of compounds dissolved in DMSO, positive and negative controls was transferred to the assay plate by a pintool work station. The plates were incubated at 37 C for 40 hours. The fluorescence intensity were measured at 0h, 8h, 16h, 24h, 32h and 40h time points using ViewLux plate reader during compound treatment.
On the % scale 0 is the no-effect control and ±100 the full control effect; potency means the concentration at half of the fitted maximal effect.

Structure (SMILES)	activity change	Potency
CCOc1ccc(N)c([N+](=O)[O-])c1	-5.91% (inactive)	–
C[C@@H]1C[C@H]2[C@@H]3CCC4=CC(=O)C=C[C@]4(C)[C@@]3(F)[C@@H](O)C[C@]2(C)[C@@]1(O)C(=O)COC(=O)c1ccncc1	-3.64% [at 35.3 µM, active compounds read high] (inactive)	–
CCC(Cl)CCC(Cl)C(Cl)CC(Cl)C(Cl)C(Cl)CCl (stereo not given)	-8.4% (inactive)	–
O=C(OCCc1ccccc1)c1ccccc1	-1.83% (inactive)	–
O=C(OCCCCCCOC(=O)c1ccccc1)c1ccccc1	14.2% (inactive)	–
C=C(C)C(=O)OCC	-3.78% (inactive)	–
O=C(O)C(S)C(S)C(=O)O (stereo not given)	-17.6% [at 35.3 µM, active compounds read high] (inactive)	–
CCOC(=O)C(=O)CCc1ccccc1	-1.02% [at 35.3 µM, active compounds read high] (inactive)	–
O=C1CCCCCCCCCCCC(=O)OCCO1	29% (inactive)	–
CC(C)O.CC(C)O.CCOC(=O)/C=C(\C)O.CCOC(=O)/C=C(\C)O.[Ti]	-1.36% (inactive)	–
C/C=C(/C(=C/C)c1ccc(OC(C)=O)cc1)c1ccc(OC(C)=O)cc1	-16.3% [at 35.3 µM, active compounds read high] (inactive)	–
CN1CCC(N(Cc2cccs2)c2ccccc2)CC1	–	19 µM (active)
Cc1ccc(N=Nc2c(O)c(C(=O)O)cc3ccccc23)c(S(=O)(=O)O)c1	-14.1% [at 35.3 µM, active compounds read high] (inactive)	–
NCC(=O)CCC(=O)O	7.64% [at 35.3 µM, active compounds read high] (inactive)	–
CCCCC1=NC2(CCCC2)C(=O)N1Cc1ccc(-c2ccccc2-c2nn[nH]n2)cc1	-0.723% [at 35.3 µM, active compounds read high] (inactive)	–
CNC(=O)CN(CCN(CCN(CC(=O)[O-])CC(=O)NC)CC(=O)[O-])CC(=O)[O-].O.[Gd+3]	-4.85% [at 35.3 µM, active compounds read high] (inactive)	–
CCN(CC)CCNC(=O)c1cc(Br)c(N)cc1OC	5.1% [at 35.3 µM, active compounds read high] (inactive)	–
CC1CCC(=O)C1=O (stereo not given)	-3.11% (inactive)	–
CN1Cc2cc(C(=O)N3CCC(C4CCNCC4)CC3)ccc2NC(CC(=O)O)C1=O (stereo not given)	-1.27% [at 35.3 µM, active compounds read high] (inactive)	–
Cc1oc2c(NC(=O)c3c(Cl)cccc3Cl)cccc2c1C(C)(C)O	-0.0457% (inactive)	–

Structure (SMILES)	activity change	Potency
C=CCOC(=O)CCC1CCCCC1	19.7% (inactive)	–
CCCCCCCCCOS(=O)(=O)O	-6.23% (inactive)	–
OC(C#CCN1CCCC1)(c1ccccc1)c1ccccc1	3.04% [at 35.3 µM, active compounds read high] (inactive)	–
C[Si](C)(CCCN)O[Si](C)(C)CCCN	-3.17% (inactive)	–
Cc1cccc(C)c1NC(=O)CN(CC(=O)O)CC(=O)O	-13.9% [at 35.3 µM, active compounds read high] (inactive)	–
O=C1c2ccccc2S(=O)(=O)N1CCCCN1CCN(c2ncccn2)CC1	4.42% [at 35.3 µM, active compounds read high] (inactive)	–
CCCCC(=O)OCC(=O)[C@H]1[C@H](C)C[C@H]2[C@@H]3C[C@H](F)C4=CC(=O)C=C[C@]4(C)[C@@]3(F)[C@@H](O)C[C@@]21C	1.91% [at 35.3 µM, active compounds read high] (inactive)	–
COc1ccc(S(=O)(=O)N2C(=O)[C@@](c3ccccc3OC)(N3C[C@H](O)C[C@H]3C(=O)N(C)C)c3cc(Cl)ccc32)c(OC)c1	-4.09% (inactive)	–
CCN(CC)CCNc1ccc(CNC=O)c2sc3ccc(OC)cc3c(=O)c12	0.551% (inactive)	–
O=C(O)CC(=O)C(=O)O	-1.24% (inactive)	–
C[N+]1(CC2COC(c3ccccc3)(C3CCCCC3)O2)CCCCC1 (stereo not given)	2.8% [at 35.3 µM, active compounds read high] (inactive)	–
CCc1c(C(=O)NN2CCCCC2)nn(-c2ccc(Cl)cc2Cl)c1-c1ccc(Br)cc1	-12.7% (inactive)	–
C/C(=C(\CCOP(=O)(O)O)SC(=O)c1ccccc1)N(C=O)Cc1cnc(C)nc1N	-4.36% [at 6.97 µM, active compounds read high] (inactive)	–
CCCCO	-0.154% (inactive)	–
CC(CC=O)c1ccccc1 (stereo not given)	3.77% (inactive)	–
CC(=O)OC[C@H]1O[C@@H](n2ncc(=O)[nH]c2=O)[C@H](OC(C)=O)[C@@H]1OC(C)=O	-2.83% [at 35.3 µM, active compounds read high] (inactive)	–
CCCCC(CC)COC(=O)CCCCCCCCC(=O)OCC(CC)CCCC (stereo not given)	-21.1% (inactive)	–
COc1ccc2cccc(CCNC(C)=O)c2c1	2.52% [at 35.3 µM, active compounds read high] (inactive)	–
c1ccc(C(O[C@H]2CCCN(CCc3ccc4c(c3)OCO4)C2)c2ccccc2)cc1	-9.93% [at 35.3 µM, active compounds read high] (inactive)	–
CC(C)(C)Cl	3.97% (inactive)	–

From PubChem BioAssay (Tox21)
